Experimental data: the supplement of paper PMC8728848
The entries come from a sample that favours the strongest signals as a whole.

Legend:
Test in all cases: glycan array binding signal (z-score within array); higher = stronger binding
Conditions in all cases: glycan notation: IUPAC condensed, linker removed
[1] = molecular target: Fuc(a1-2)Gal(b1-3)GalNAc(b1-4)[Neu5Ac(a2-3)]Gal(b1-4)Glc
Procedure, shortened: (§1)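 Glycan array binding is given as a within-array Z-score, which can be read as non-binding when negative. The arrays, 3228 of them, came from the Consortium for Functional Glycomics database and were retained only where the protein sequence was available. Z-scores were averaged across arrays of the same protein sequence at different concentrations or buffers and across linkers.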

[2] = molecular target: Fuc(a1-2)Gal(b1-3)[Fuc(a1-4)]GlcNAc(b1-2)Man(a1-3)[Fuc(a1-2)Gal(b1-3)[Fuc(a1-4)]GlcNAc(b1-2)Man(a1-3)]Man(b1-4)GlcNAc(b1-4)GlcNAc
Procedure, shortened: as §1

[3] = molecular target: Fuc(a1-2)Gal(b1-3)[Fuc(a1-4)]GlcNAc(b1-3)[Gal(b1-4)GlcNAc(b1-6)]Gal(b1-4)Glc
Procedure, shortened: as §1

[4] = molecular target: Fuc(a1-2)Gal(b1-4)GlcNAc(b1-2)Man(a1-3)[Fuc(a1-2)Gal(b1-4)GlcNAc(b1-2)Man(a1-6)]Man(b1-4)GlcNAc(b1-4)[Fuc(a1-6)]GlcNAc
Procedure, shortened: as §1

[5] = molecular target: Fuc(a1-2)Gal(b1-4)[Fuc(a1-3)]GlcNAc(b1-3)GalNAc
Procedure, shortened: as §1

[6] = molecular target: Fuc(a1-2)Gal(b1-4)[Fuc(a1-3)]GlcNAc(b1-3)[Neu5Ac(a2-6)Gal(b1-4)GlcNAc(b1-6)]Gal(b1-4)Glc
Procedure, shortened: as §1

[7] = molecular target: Fuc(a1-2)[Gal(a1-3)]Gal(b1-4)[Fuc(a1-3)]GlcNAc
Procedure, shortened: as §1

[8] = molecular target: Fuc(a1-2)[GalNAc(a1-3)]Gal(b1-4)GlcNAc(b1-2)Man(a1-3)[Fuc(a1-2)[GalNAc(a1-3)]Gal(b1-4)GlcNAc(b1-2)Man(a1-6)]Man(b1-4)GlcNAc(b1-4)[Fuc(a1-6)]GlcNAc
Procedure, shortened: as §1

[9] = molecular target: Fuc(a1-2)[GalNAc(a1-3)]Gal(b1-4)[Fuc(a1-3)]GlcNAc(b1-3)GalNAc
Procedure, shortened: as §1

Fuc(a1-3)GlcNAc = molecular target: Fuc(a1-3)GlcNAc
Procedure, shortened: as §1

[10] = molecular target: Fuc(a1-3)[Gal(b1-4)]GlcNAc(b1-2)Man(a1-3)[Fuc(a1-3)[Gal(b1-4)]GlcNAc(b1-2)Man(a1-6)]Man(b1-4)GlcNAc(b1-4)GlcNAc
Procedure, shortened: as §1

Gal(a1-3)Gal(b1-3)GlcNAc = molecular target: Gal(a1-3)Gal(b1-3)GlcNAc
Procedure, shortened: as §1

[11] = molecular target: Gal(a1-3)Gal(b1-3)GlcNAc(b1-2)Man
Procedure, shortened: as §1

[12] = molecular target: Gal(a1-3)Gal(b1-3)[Fuc(a1-4)]GlcNAc(b1-2)Man(a1-3)[Gal(a1-3)Gal(b1-3)[Fuc(a1-4)]GlcNAc(b1-2)Man(a1-6)]Man(b1-4)GlcNAc(b1-4)GlcNAc
Procedure, shortened: as §1

[13] = molecular target: Gal(a1-3)Gal(b1-4)GlcNAc(b1-2)Man(a1-3)[Gal(a1-3)Gal(b1-4)GlcNAc(b1-2)Man(a1-6)]Man(b1-4)GlcNAc(b1-4)GlcNAc
Procedure, shortened: as §1

[14] = molecular target: Gal(a1-3)Gal(b1-4)GlcNAc(b1-6)GalNAc
Procedure, shortened: as §1

Gal(b1-2)Gal = molecular target: Gal(b1-2)Gal
Procedure, shortened: as §1

[15] = molecular target: Gal(b1-3)GlcNAc(b1-3)Gal(b1-4)GlcNAc(b1-2)[Gal(b1-3)GlcNAc(b1-3)Gal(b1-4)GlcNAc(b1-6)]Man(a1-6)[Gal(b1-3)GlcNAc(b1-3)Gal(b1-4)GlcNAc(b1-2)Man(a1-3)]Man(b1-4)GlcNAc(b1-4)[Fuc(a1-6)]GlcNAc
Procedure, shortened: as §1

[16] = molecular target: Gal(b1-3)GlcNAc(b1-3)GalNAc
Procedure, shortened: as §1

[17] = molecular target: Gal(b1-3)[Fuc(a1-4)]GlcNAc(b1-2)Man(a1-3)[Gal(b1-3)[Fuc(a1-4)]GlcNAc(b1-2)Man(a1-6)]Man(b1-4)GlcNAc(b1-4)[Fuc(a1-6)]GlcNAc
Procedure, shortened: as §1

[18] = molecular target: Gal(b1-3)[Fuc(a1-4)]GlcNAc(b1-6)GalNAc
Procedure, shortened: as §1

[19] = molecular target: Gal(b1-3)[Neu5Ac(a2-6)]GlcNAc(b1-4)Gal(b1-4)Glc
Procedure, shortened: as §1

[20] = molecular target: Gal(b1-4)GlcNAc(b1-2)Man(a1-3)[Gal(b1-4)GlcNAc(b1-2)Man(a1-6)]Man(b1-4)GlcNAc(b1-4)[Fuc(a1-6)]GlcNAc
Procedure, shortened: as §1

[21] = molecular target: Gal(b1-4)GlcNAc(b1-2)[Gal(b1-4)GlcNAc(b1-4)]Man(a1-3)[GlcNAc(b1-4)][Gal(b1-4)GlcNAc(b1-2)[Gal(b1-4)GlcNAc(b1-6)]Man(a1-6)]Man(b1-4)GlcNAc(b1-4)GlcNAc
Procedure, shortened: as §1

[22] = molecular target: Gal(b1-4)GlcNAc(b1-2)[Gal(b1-4)GlcNAc(b1-6)]Man(a1-6)[Gal(b1-4)GlcNAc(b1-2)Man(a1-3)]Man(b1-4)GlcNAc(b1-4)GlcNAc
Procedure, shortened: as §1

[23] = molecular target: Gal(b1-4)GlcNAc(b1-3)Gal(b1-4)GlcNAc(b1-2)Man(a1-3)[Gal(b1-4)GlcNAc(b1-3)Gal(b1-4)GlcNAc(b1-2)Man(a1-6)]Man(b1-4)GlcNAc(b1-4)GlcNAc
Procedure, shortened: as §1

[24] = molecular target: Gal(b1-4)GlcNAc(b1-3)Gal(b1-4)GlcNAc(b1-2)Man(a1-3)[Gal(b1-4)GlcNAc(b1-3)Gal(b1-4)GlcNAc(b1-2)Man(a1-6)]Man(b1-4)GlcNAc(b1-4)[Fuc(a1-6)]GlcNAc
Procedure, shortened: as §1

[25] = molecular target: Gal(b1-4)GlcNAc(b1-3)Gal(b1-4)GlcNAc(b1-3)Gal(b1-4)GlcNAc(b1-2)Man(a1-3)[Gal(b1-4)GlcNAc(b1-3)Gal(b1-4)GlcNAc(b1-3)Gal(b1-4)GlcNAc(b1-2)Man(a1-6)]Man(b1-4)GlcNAc(b1-4)GlcNAc
Procedure, shortened: as §1

[26] = molecular target: Gal(b1-4)GlcNAc(b1-3)Gal(b1-4)GlcNAc(b1-3)Gal(b1-4)GlcNAc(b1-2)Man(a1-3)[Gal(b1-4)GlcNAc(b1-3)Gal(b1-4)GlcNAc(b1-3)Gal(b1-4)GlcNAc(b1-2)Man(a1-6)]Man(b1-4)GlcNAc(b1-4)[Fuc(a1-6)]GlcNAc
Procedure, shortened: as §1

B1: Pbx2CASH domain (Cryptococcus neoformans) (protein)
chain: GIPGPNRLYRLSGPIIFTAADQEIATYGYPTGSERAVLRVEGRNTATAIQGDCRRCARVSVKNLVVDGNRKKLGRMRDFQLATGLVVLGGNEGQSIQNSWIKNPRGFTAIHIREGDKLQCSGARVEKNEIGPVGEEYDPEKDGDDPEMSPLGRPLADGVSIACRDSFIRDNTFRDNTDAAIVVYCSPGTLIHA
**Q.** How did the “glycan array binding signal (z-score)” value [1] turn out when B1 was run?
**A.** -0.327

**Q.** And the “glycan array binding signal (z-score)” value [2]?
**A.** 0.448

**Q.** What about the “glycan array binding signal (z-score)” value [3] of the same binder?
**A.** -0.27

**Q.** And the “glycan array binding signal (z-score)” value [4]?
**A.** 0.625

**Q.** What about the “glycan array binding signal (z-score)” value [5] of the same binder?
**A.** 5.37

**Q.** What about the “glycan array binding signal (z-score)” value [6] of the same binder?
**A.** 0.299

**Q.** And the “glycan array binding signal (z-score)” value [7]?
**A.** -0.331

**Q.** What about the “glycan array binding signal (z-score)” value [8] of the same binder?
**A.** -0.315

**Q.** And the “glycan array binding signal (z-score)” value [9]?
**A.** 2.74

**Q.** And the “glycan array binding signal (z-score)” value (Fuc(a1-3)GlcNAc)?
**A.** -0.751

**Q.** And the “glycan array binding signal (z-score)” value [10]?
**A.** -0.141

**Q.** What about the “glycan array binding signal (z-score)” value (Gal(a1-3)Gal(b1-3)GlcNAc) of the same binder?
**A.** 0.751

**Q.** What about the “glycan array binding signal (z-score)” value [11] of the same binder?
**A.** 1.4

**Q.** And the “glycan array binding signal (z-score)” value [12]?
**A.** 2.46

**Q.** And the “glycan array binding signal (z-score)” value [13]?
**A.** 0.227

**Q.** And the “glycan array binding signal (z-score)” value [14]?
**A.** -0.025

**Q.** What about the “glycan array binding signal (z-score)” value (Gal(b1-2)Gal) of the same binder?
**A.** -0.585

**Q.** What about the “glycan array binding signal (z-score)” value [15] of the same binder?
**A.** 2.19

**Q.** And the “glycan array binding signal (z-score)” value [16]?
**A.** 0.422

**Q.** And the “glycan array binding signal (z-score)” value [17]?
**A.** -0.077

**Q.** What about the “glycan array binding signal (z-score)” value [18] of the same binder?
**A.** 1.39

**Q.** And the “glycan array binding signal (z-score)” value [19]?
**A.** -0.128

**Q.** And the “glycan array binding signal (z-score)” value [20]?
**A.** -0.487

**Q.** What about the “glycan array binding signal (z-score)” value [21] of the same binder?
**A.** 0.057

**Q.** What about the “glycan array binding signal (z-score)” value [22] of the same binder?
**A.** -0.632

**Q.** What about the “glycan array binding signal (z-score)” value [23] of the same binder?
**A.** 3.98

**Q.** And the “glycan array binding signal (z-score)” value [24]?
**A.** 0.897

**Q.** What about the “glycan array binding signal (z-score)” value [25] of the same binder?
**A.** 6.89

**Q.** What about the “glycan array binding signal (z-score)” value [26] of the same binder?
**A.** 0.266
